Experimental data: PubChem BioAssay
Potency and affinity values are given separately. Inconclusive results are not listed. Entries that show only a call come without a potency. Active and inactive are the calls of the source.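 Rule for the calls, unless noted: active = signal drop whose fitted half-maximal concentration is at most twice the top valid dose, in every test run; inconclusive = mixed calls across runs, poor fit, or flat 30 to 70% inhibition; inactive = wrong direction, flat within 30%, or potency beyond limit.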

Assays:
[1] = RMG-1 ovarian cancer cell viability loss – cherry-pick, dose response (AID 687029);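 note: cells exposed to compound for 96 hours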
[2] = IOSE-T80 viability loss, PAX8-independent line – cell-based, cherry-pick, selectivity assay for PAX8 inhibitor project, dose response (AID 687032;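 active = fitted half-maximal concentration for viability loss no higher than twice the top valid dose, in every repeat run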;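 note: cells exposed to compound for 96 h before reading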)
[3] = CMV-driven luciferase expression suppression in HEK293 – cell-based, luminescence, dry powder, counter-screen for Pax8 inhibitor project, dose response (AID 743020;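 active = signal-lowering compounds whose fitted half-maximal concentration is at or below twice the top tested dose in every run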;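 note: HEK293 cells stably expressing the CMV luciferase reporter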)
[4] = general cell-killing toxicity readout – plate reader, dry powder samples, cytotoxicity control for PAX8 inhibitor project, dose response (AID 743021; call rule not given here)
[5] = viability loss in HeLa cells – cell-based, ATP luminescence, cherry-pick samples, cytotoxicity control, dose response (AID 687004;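 active = a fitted half-maximal concentration no higher than twice the top valid tested dose, with signal falling as cells die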)

C[C@@H]1O[C@@H](O[C@@H]2C=C3CCC4C(CC[C@]5(C)[C@@H](c6ccc(=O)oc6)CC[C@]45O)[C@@]3(C)CC2)[C@H](O)[C@H](O)[C@H]1O (stereo partly specified)
outcome [1]: inactive | outcome [2]: inactive | outcome [3]: inactive | outcome [4]: inactive

CC12CCC3C(CCC4(O)CC(O)CCC34C=NO)C1(O)CCC2C1=COC(=O)C1 (stereo unspecified)
outcome [1]: inactive | outcome [2]: inactive | outcome [3]: inactive | outcome [4]: inactive

C=C1C(C)C2C(Cc3ccccc3)NC(=O)C23OC(=O)/C=C/C(O)CCCC(C)C/C=C/C3C1O (stereo unspecified)
outcome [1]: inactive | outcome [2]: inactive

CC(=O)OC(C)(C)/C=C/C(=O)C(C)(O)C1C(O)CC2(C)C3CC=C4C(CC(O)C(=O)C4(C)C)C3(C)C(=O)CC12C (stereo unspecified)
outcome [1]: inactive | outcome [2]: inactive | outcome [3]: inactive | outcome [4]: inactive

O=c1[nH]c2ccccc2n1C1CCN(C(CCc2ccccc2)c2nnnn2Cc2ccccc2)CC1 (stereo unspecified)
outcome [1]: inactive | outcome [2]: inactive | outcome [3]: inactive

C[C@@H]1CN([C@@H](C)CO)C(=O)CCCn2nncc2CO[C@H]1CN(C)C(=O)Oc1cccc2ccccc12
outcome [5]: inactive

COC(=O)C1=C(c2ccc(F)cc2OCc2ccccc2)C[C@@H]2CC[C@H]1N2C(=O)NCc1ccc2[nH]ccc2c1
outcome [1]: inactive | outcome [2]: inactive | outcome [3]: inactive | outcome [4]: inactive

CCn1nc(/C=C/c2ccccc2)nc2c(=O)n(C)c(=O)nc1-2
outcome [1]: inactive

CC1=C(N2CC2)C(=O)C(CO)=C(N2CC2)C1=O
outcome [1]: inactive | outcome [2]: inactive | outcome [3]: inactive

O=c1[nH]c(CN2CC=C(c3ccccc3)CC2)nc2cc(C(F)(F)F)ccc12
outcome [5]: inactive

O=c1[nH]c2ccccc2n1C1CCN(C(c2cccc3ccccc23)c2nnnn2-c2ccc3c(c2)OCCO3)CC1 (stereo unspecified)
outcome [1]: inactive | outcome [2]: inactive | outcome [3]: inactive | outcome [4]: inactive
